Results filed as inconclusive are left out. Calls of active or inactive are those of the source. Calls come from the whole dose curve; as a rule, active = well fitted curve in the direction sought with a large enough effect; inconclusive = small, poorly fitted or top-dose-only effect, or another doubt; inactive = no such curve, though single readings can be large; an effect the other way counts as inactive or inconclusive. Starred links: 1 amine or outer side, 2 acyl side, 3 side chain; linkers in the order of their positions; H or OH if unused. Positions of bridges follow the written chain, without caps; N, C: chain ends. Non-standard residues stand in square brackets, D forms with d. Residues, ends and D or L forms follow the SMILES beside them. Chains are numbered I, II in the order given. Actinocin(9to1) = Cc1c2oc3c(C)ccc(C(=O)[*:1])c3nc-2c(C(=O)[*:2])c(N)c1=O; NMeV = CN[CH](C(=O)O)C(C)C; Sar = CNCC(=O)O
Test: BET inhibitor-based combinations targeting novel dependencies in MECOM-rearranged (r) AML: UCSD-AML1 cell line (AID 2202235); note: nearly all actives have a fitted effect of over 40% in size
Conditions: UCSD-AML1 AML cells viability, CellTiter-Glo, 48 h; series mostly up to 46 µM
Summary of the method: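 Activity is given as area under the curve and as Z-AUC, mean-centred within each cell line. It comes from 11-point dose curves normalized to DMSO and empty wells. CellTiter-Glo luminescence was read after 48 hr drug exposure of 500 cells/well.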
In the case of CC(C)n1c(/C=C/[C@H](O)C[C@H](O)CC(=O)O)c(-c2ccc(F)cc2)c2ccccc21, the Potency is reported as 11.8 µM (active). With Cc1c2oc3c(C)ccc(C(=O)NC4C(=O)NC(C(C)C)C(=O)N5CCCC5C(=O)N(C)CC(=O)N(C)C(C(C)C)C(=O)OC4C)c3nc-2c(C(=O)NC2C(=O)NC(C(C)C)C(=O)N3CCCC3C(=O)N(C)CC(=O)N(C)C(C(C)C)C(=O)OC2C)c(N)c1=O (configuration not stated) (I: TVP[Sar][NMeV] / II: TVP[Sar][NMeV]; ester I:1-I:C, II:1-II:C; linker I:N-II:N via Actinocin(9to1); configuration not given here) the Potency was 0.0032 µM (active). For C[C@@H]1Cc2c([nH]c3ccccc23)[C@@H](c2c(F)cc(/C=C/C(=O)O)cc2F)N1CC(C)(C)F, the Potency was “inactive”. For COC1(c2sc3c(N4CCOCC4)nc(-c4cnc(N)nc4)nc3c2C)COC1, the Potency was 0.186 µM (active). With Cc1cnc(NC(=O)Nc2cc(Br)c(C)cc2OC[C@@H]2CNCCO2)cn1 the Potency was 1.48 µM (active).

Test: BET inhibitor-based combinations targeting novel dependencies in MECOM-rearranged (r) AML: AML-191 cell line (AID 2202236; note: nearly all actives have a fitted effect of over 35% in size)
Conditions: AML-191 viability, CellTiter-Glo luminescence, 48 h; series mostly up to 46 µM
Summary of the method: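 Cells were plated at 500 per well and exposed to an 11-point dose series of each drug for 48 hr. Viability was measured by CellTiter-Glo luminescence, normalized to DMSO and empty-well controls, and summarized as AUC and per-cell-line Z-AUC.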
For Clc1ccc(-c2nc3sccn3c2/C=N/OCc2ccc(Cl)c(Cl)c2)cc1, the Potency was “inactive”. In the case of CCCN(CCC)C(=O)C1=Cc2ccc(-c3ccc(C(=O)N4CCCC4)cc3)cc2N=C(N)C1, the Potency is reported as 18.6 µM (active). In the case of CC(C)(O)C1CCC(Nc2ccc3ncc(-c4cccc(C(F)(F)F)c4)n3n2)CC1 (configuration not stated), the Potency is reported as 5.9 µM (active). In the case of COc1ccc2[nH]c3c(c2c1)CCN[C@]31CS[C@@H]2c3c(OC(C)=O)c(C)c4c(c3[C@H](COC1=O)N1[C@@H]2[C@H]2c3c(cc(C)c(OC)c3O)C[C@@H]([C@@H]1O)N2C)OCO4, the Potency is reported as 0.0048 µM (active). In the case of COC(=O)Nc1nc2ccc(C(=O)c3ccccc3)cc2[nH]1, the Potency is reported as 0.263 µM (active). In the case of COc1cc(C(N)=O)ccc1NC(=O)[C@@H]1N[C@@H](CC(C)(C)C)[C@@]2(C(=O)Nc3cc(Cl)ccc32)[C@H]1c1cccc(Cl)c1F, the Potency is reported as 0.468 µM (active). With CC/C(=C(/c1ccc(O)cc1)c1ccc(OCCNC)cc1)c1ccccc1 the Potency was 13.2 µM (active). For COc1ccc2c(c1)c(C1=C(c3c[nH]c4ccccc34)C(=O)NC1=O)cn2CCCN(C)C, the Potency was 23.5 µM (active). For CC(C)(C)C[C@H]1N[C@@H](C(=O)NC2CCC(O)CC2)[C@H](c2cccc(Cl)c2F)[C@@]12C(=O)Nc1cc(Cl)ccc12 (some centres not stated), the Potency was 2.35 µM (active). With COc1cc(C(=O)NC(N)=Nc2ccc(C)c(NC(=O)c3ccc(-c4ccccc4)cc3)c2)cc(OC)c1OC the Potency was 18.6 µM (active). With Cc1cc2cc(Oc3ccnc(Nc4cccc(CS(=O)(=O)NCCN(C)C)c4)n3)ccc2[nH]1 the Potency was 18.6 µM (active). For C[C@@H](O)[C@@H]1NC(=O)[C@H](CCCCN)NC(=O)[C@@H](Cc2c[nH]c3ccccc23)NC(=O)[C@H](Cc2ccccc2)NC(=O)[C@@H](NC(=O)[C@H](N)Cc2ccccc2)CSSC[C@@H](C(=O)N[C@H](CO)[C@@H](C)O)NC1=O, the Potency was “inactive”. For CC1(C)CCC2(CC1)N[C@@H](C(=O)N[C@@H]1CC[C@@H](C(N)=O)OC1)[C@H](c1ccnc(Cl)c1F)[C@]21C(=O)Nc2cc(Cl)ccc21, the Potency was 0.358 µM (active). With CN1C(=O)[C@@H](NC(=O)c2n[nH]c(Cc3ccccc3)n2)COc2ccccc21 the Potency was “inactive”. For CC(C)(O)CC[C@@H](O)[C@](C)(O)[C@H]1CC[C@@]2(O)C3=CC(=O)[C@@H]4C[C@@H](O)[C@@H](O)C[C@]4(C)[C@H]3CC[C@]12C, the Potency was “inactive”. With CNc1nc(-c2ccc3c(N)n[nH]c3c2)cc(N2C[C@@H](C(=O)NC3CCCCC3)CC[C@H]2C)n1 the Potency was 23.5 µM (active). For OC1CCC(Oc2cccc3cnc(Nc4ccc5nc[nH]c5c4)nc23)CC1 (configuration not stated), the Potency was 0.833 µM (active). In the case of C[C@]12CCCN1CC1=NNC(=O)c3cc(F)cc4[nH]c2c1c34, the Potency is reported as 18.6 µM (active). For Cc1ccc(-c2nn(C(C)(C)CNC(=O)c3ccncc3)c3ncnc(N)c23)cc1, the Potency was 7.42 µM (active). For Cc1c(-c2c(-c3ccc(F)o3)sc3ncnc(O[C@@H](Cc4ccccc4OCc4ccnn4CC(F)(F)F)C(=O)O)c23)ccc(OCCN2CCN(C)CC2)c1Cl, the Potency was 5.25 µM (active). With Cc1c2oc3c(C)ccc(C(=O)NC4C(=O)NC(C(C)C)C(=O)N5CCCC5C(=O)N(C)CC(=O)N(C)C(C(C)C)C(=O)OC4C)c3nc-2c(C(=O)NC2C(=O)NC(C(C)C)C(=O)N3CCCC3C(=O)N(C)CC(=O)N(C)C(C(C)C)C(=O)OC2C)c(N)c1=O (configuration not stated) (I: TVP[Sar][NMeV] / II: TVP[Sar][NMeV]; ester I:1-I:C, II:1-II:C; linker I:N-II:N via Actinocin(9to1); configuration not given here) the Potency was 0.0102 µM (active). In the case of C[C@@H]1Cc2c([nH]c3ccccc23)[C@@H](c2c(F)cc(/C=C/C(=O)O)cc2F)N1CC(C)(C)F, the Potency is reported as “inactive”. For CCCS(=O)(=O)c1nc(NC2CC2)cc(-c2ccc3c(ccn3C3CC(C)(C)NC(C)(C)C3)c2)n1, the Potency was 3.12 µM (active). In the case of COc1cc(N2CCN(C)CC2)ccc1Nc1ncc2c(n1)N(C)c1ccccc1C(=O)N2, the Potency is reported as 26.3 µM (active). With Cc1cnc(NC(=O)Nc2cc(Br)c(C)cc2OC[C@@H]2CNCCO2)cn1 the Potency was 2.95 µM (active). In the case of O=C(O)c1cccnc1, the Potency is reported as “inactive”. For Nc1n[n+]([O-])c2ccccc2[n+]1[O-], the Potency was 18.6 µM (active).

Source: PubChem BioAssay (NCATS)
Potency is the fitted concentration of half-maximal effect.
